Source: PubChem BioAssay
D1 PAM = enhances dopamine response at the human D1 receptor; P21728; AID 504651; HEK293 TREx D1 cells, calcium flux, dopamine EC20 potentiation; potentiation, % at 10 µM; hit rate 0.036% among 360,000; in the data active = potentiation above about 30%; also: 0% is about no effect
D3 ag = activates the human D3 dopamine receptor | P35462 | D3R DiscoveRx beta-arrestin cells, luminescence, 90 min | max activation, % | hit rate 0.58% among 410,000; in the data active = max activation above about 30%; also: 0% is about no effect
Target sequence (P35462 whole entry, looked up): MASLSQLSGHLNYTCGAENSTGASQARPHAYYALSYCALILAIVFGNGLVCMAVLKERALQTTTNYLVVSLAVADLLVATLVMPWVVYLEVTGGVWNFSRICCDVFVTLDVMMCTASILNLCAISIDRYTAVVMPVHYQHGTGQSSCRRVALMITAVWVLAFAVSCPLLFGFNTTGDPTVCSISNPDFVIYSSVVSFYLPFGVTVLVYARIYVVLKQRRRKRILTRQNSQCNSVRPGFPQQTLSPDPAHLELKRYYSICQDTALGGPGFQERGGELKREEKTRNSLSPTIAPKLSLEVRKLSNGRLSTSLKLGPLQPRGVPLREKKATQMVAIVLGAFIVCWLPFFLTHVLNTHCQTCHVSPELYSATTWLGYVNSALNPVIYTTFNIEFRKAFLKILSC
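Agonist-mode cell screen: cells plated at 1500/well and incubated overnight at 37 °C, then exposed to library compounds for 90 min at 37 °C. Detection reagent was added for 30–60 min at room temperature, and luminescence was read.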
DRD3 antagonist = D3 dopamine receptor (human) antagonism; D3R cells, DiscoveRx beta-arrestin luminescence, antagonist mode; hits give low values; max response, negative = inhibition, %; hit rate 2.5% among 360,000; AID 652054; in the data active = max response below about -50%; inconclusive = no clear call, values can overlap the other calls; also: % is scaled to controls: 0 for no effect and ±100 for the full control effect
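Cells expressing the human receptor were seeded at 1500 cells/well, incubated overnight at 37 degrees C in 5% CO2, then exposed to library compounds with dopamine controls for 90 minutes at 37 degrees C before luminescent detection.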
D1 antag = human D1 dopamine receptor antagonism | P21728 | HEK293 TREx D1 cells, calcium flux, dopamine EC80; hits give low values | activity change, negative = inhibition, % at 10 µM | hit rate 3.2% among 360,000; in the data active = activity change below about -30%; also: % is scaled to controls: 0 for no effect and ±100 for the full control effect
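Kinetic fluorescence of a calcium dye serves as the read-out. D1-expressing Hek293 Trex cells, induced overnight at 30 C, are exposed to compound for 180 s before an EC80 dopamine addition, then read 180 s further.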
D1 ag = human D1 receptor agonism; P21728; HEK293 T-REx D1 cells, calcium flux, agonist mode; activation, % at 2 µM; hit rate 1% among 360,000; AID 504660; in the data active = activation above about 30%; also: 0% is about no effect
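Inducible HEK293 T-REx D1 cells, force-coupled to calcium signalling, were plated at 4000 cells/well with tetracycline and held overnight at 30 C. After no-wash calcium dye loading, compound-evoked calcium rise over 180 s flagged agonists.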
The depositor's hits bear a star; ? = inconclusive; . = no result shown. Only some compounds are listed: those with a hit (about 6% of all), similar ones and a draw of the others.

SMILES | D1 PAM | D3 ag | DRD3 antagonist | D1 antag | D1 ag
CCC12CCC3c4ccc(O)cc4CCC3C1CC(O)C2O (centres undefined) | . | 0 | 0 | . | .
CC1CCC(NC(=O)CN2CCC(n3nnc4cc(F)ccc43)CC2)CC1 (centres undefined) | 1 | 0 | -67* | 5 | 0
NC(=O)c1ccccc1C[C@H](C(=O)O)N1C(=O)c2ccc(C(=O)O)cc2C1=O | -3 | . | . | -3 | 2
CC1CCc2c(sc3ncnc(N4CCOCC4)c23)C1 (centres undefined) | -8 | 20 | 48 | 18 | 2
C=CCN1C(=O)c2ccc(C(=O)N(CC)CC(=O)Nc3ccc(OC)cc3)cc2C1=O | 0 | 18 | 7 | -22 | 1
CN(CC(=O)Nc1ccccc1Br)c1ncnc2sccc12 | -11 | 5 | -6 | -35* | 13
C/C(=N\NC(=O)c1cc(C)nc2ccccc12)c1ccco1 | -4 | 6 | 4 | . | -1
O=C(CN1CCCCC1)Nc1ccccc1 | -4 | 0 | 2 | -2 | 3
CC(C)CC(NC(=O)C1CCC(C)CC1)C(=O)Nc1cccnc1 (centres undefined) | -3 | -1 | -23 | -35* | 0
COc1ccc(N(CC(=O)Nc2cccc(C)c2)S(=O)(=O)c2c(C)noc2C)cc1 | -7 | 7 | 1 | -30 | 4
Cc1ccc(C2C3CN(C(C)C)CC=C3C(C#N)=C(N)C2(C#N)C#N)cc1 (centres undefined) | -5 | -11 | -86* | 3 | 26
CCOC(=O)CNC1CC(=O)N(c2cccc(Cl)c2)C1=O (centres undefined) | -2 | -14 | -24 | 4 | 3
CCc1ccc(C=C2SC(=S)N(CCCC(=O)Nc3ccc(C(=O)O)cc3)C2=O)cc1 | . | 5 | -19 | . | .
CCCCN1C(=O)/C(=C/C=C2\SCCN2C)SC1=S | -1 | -4 | -17 | -39* | 94*
CCC(C)[C@H](N)C(=O)N[C@H]1CCC2C3CC=C4C[C@@H](O)CC[C@]4(C)C3CC[C@@]21C (some centres undefined) | . | 7 | 85 | . | .
CCc1ccc(/C=N/NC(=O)c2nnn(-c3nonc3N)c2C(C)C)cc1 | 22 | -13 | -28 | 42 | 142*
Cc1ccc(CN2CCc3nc(SCC(=O)Nc4cccc(C)c4C)[nH]c(=O)c3C2)cc1 | -3 | -9 | . | -9 | 2
O=C(CSc1ncnc2ccccc12)c1cccs1 | -6 | 4 | -3 | -54* | 3
Cc1cccc(N=C2C(=O)Nc3c(Cl)cccc32)c1 | -6 | -19 | -30 | 0 | 0
COCc1nnc(NC(=O)c2cc(OC)c(OC)c(OC)c2)s1 | 1 | 22 | . | -7 | 1
COc1cc2c(cc1OC)CN(C(=O)C1CCN(S(=O)(=O)c3ccccc3F)CC1)CC2 | -8 | -9 | 8 | 0 | 0
Cc1onc(-c2c(F)cccc2Cl)c1C(=O)c1ccc(F)cc1 | 0 | -6 | 0 | -55* | 8
COCCCn1c(=O)/c(=C\c2ccc(OC(F)F)c(OC)c2)s/c1=C(/C#N)C(N)=O | -7 | -1 | 3 | -44* | 2
Cc1ccccc1-c1nc(CN2CCC(C(=O)NCCC3=CCCCC3)CC2)c(C)o1 | -5 | 0 | ? | -28 | 31*
CCC1Nc2ncnc(N3CCN(c4ccccc4)CC3)c2N(Cc2ccc(OC)cc2)C1=O (centres undefined) | -5 | -56 | -149* | -16 | 1
COc1cc(C=C(C#N)c2ccc([N+](=O)[O-])cc2)ccc1O | . | -17 | -52* | . | .
CC1CN(S(=O)(=O)c2cccc(C(=O)Nc3ccccc3N3CCCC3)c2)CC(C)O1 (centres undefined) | 1 | -1 | ? | -1 | 1
Cc1ccc(Nc2nc(-c3ccccc3)nc3ccccc23)cc1 | -4 | 2 | . | -30* | 1
CCC(C)N(C(=O)COc1ccc(-c2nnco2)cc1)C1CCS(=O)(=O)C1 (centres undefined) | -13 | 1 | 21 | -54* | 3
O=C1N=C(N2CCOCC2)S/C1=C/c1ccc(-c2ccccc2Cl)o1 | 2 | -2 | -24 | 4 | 2
